The text below walks through data of publication PMC7826789 (International Journal of Molecular Sciences, 2021).

Some test systems named below: DMPK; DYRK1A; DYRK1B; DYRK2; EGFR(E746-A750del); EGFR(G719C); EGFR(G719S); EGFR(L747-T751del,Sins); EGFR(L858R); EGFR(L858R,T790M); EGFR(L861Q); EGFR(S752-I759del); EGFR(T790M); EGFR.
Conditions in all cases: Compound Concentration (nM):1000
A further assay deals with T1, DLK.
T1 construct: gene MAP3K12

A further assay deals with T2, DMPK2.
T2 construct: gene CDC42BPG

For the next assay, the system named is T3, DRAK1.
T3 construct: gene STK17A

Another assay concerns T4, DRAK2.
T4 construct: gene STK17B

Assay [1] deals with EGFR(L747-E749del, A750P).
For assay [2], the system named is EGFR(L747-S752del, P753S).
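Further: KINOMEscan scanMAX binding as percent activity remaining versus control; lower means stronger binding.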

As to `COc1cc2ncn(-c3cc(O[C@H](C)c4ccccc4Cl)c(C(N)=O)s3)c2cc1OC` [GSK237701A], the “Percent Control” value in the assay on DLK worked out at 59%; in the assay with DMPK2 it was 91%; in the assay with DMPK, 100%; with DRAK1, 100%; in the assay with DRAK2, 89%; in the assay with DYRK1A it was 92%. The “Percent Control” value with DYRK1B is recorded as 100%; with DYRK2, 68%; in the assay on EGFR(E746-A750del) it was 85%; with EGFR(G719C), 64%; in the assay with EGFR(G719S), 69%; in assay [1] it was 100%. The “Percent Control” value in assay [2] was 86%; with EGFR(L747-T751del,Sins) it was 87%; in the assay on EGFR(L858R) it was 100%; in the assay with EGFR(L858R,T790M), 79%; with EGFR(L861Q), 97%; in the assay with EGFR(S752-I759del) it was 100%. Also, the results for the “Percent Control” value with EGFR(T790M) and with EGFR were 75% and 100%, respectively.

On to `NS(=O)(=O)c1ccc(N/N=C2\C(=O)Nc3ccc(C(=O)NCc4ccncc4)cc32)cc1` [GW300657X], for which the “Percent Control” value is 76% in the assay with DLK; 91% in the assay on DMPK2; 100% with DMPK; 0.3% with DRAK1; 4.7% in the assay with DRAK2; 63% with DYRK1A. Also, the “Percent Control” value in the assay on DYRK1B turned out to be 97%; with DYRK2, 37%; in the assay with EGFR(E746-A750del), 91%; in the assay on EGFR(G719C), 100%; in the assay on EGFR(G719S), 97%; in [1], 100%. The “Percent Control” value in assay [2] came out at 90%; in the assay on EGFR(L747-T751del,Sins) it was 81%; in the assay with EGFR(L858R), 94%; with EGFR(L858R,T790M) it was 100%; with EGFR(L861Q), 91%; with EGFR(S752-I759del) it was 98%. Further, the “Percent Control” value is reported as 100% in the assay on EGFR(T790M) and 93% with EGFR.

As for `CCS(=O)(=O)c1ccc(OC)c(Nc2ncc(-c3cccc(OC)c3)o2)c1` [GW580509X], the “Percent Control” value is 88% in the assay on DLK; 100% with DMPK2; 100% with DMPK; 100% in the assay on DRAK1; 100% with DRAK2; 39% with DYRK1A. For the same compound, the “Percent Control” value with DYRK1B is 41%; in the assay on DYRK2, 23%; in the assay on EGFR(E746-A750del), 81%; in the assay on EGFR(G719C), 100%; in the assay with EGFR(G719S) it was 98%; in [1] it was 65%. The “Percent Control” value was 85% in assay [2]; 100% in the assay on EGFR(L747-T751del,Sins); 80% in the assay with EGFR(L858R); 100% with EGFR(L858R,T790M); 81% in the assay on EGFR(L861Q); 95% in the assay with EGFR(S752-I759del). Moreover, the results for the “Percent Control” value in the assay with EGFR(T790M) and in the assay on EGFR were 89% and 83%, respectively.

With `NS(=O)(=O)c1ccc(N/N=C2\C(=O)Nc3ccc(-c4cnco4)cc32)cc1` [GW276655], the “Percent Control” value in the assay with DLK was found to be 100%; with DMPK2 it was 94%; in the assay on DMPK, 72%; with DRAK1 it was 60%; with DRAK2, 36%; in the assay on DYRK1A, 2.5%. In addition, the “Percent Control” value in the assay with DYRK1B was determined as 79%; with DYRK2 it was 4%; in the assay on EGFR(E746-A750del), 100%; in the assay on EGFR(G719C) it was 83%; in the assay with EGFR(G719S), 76%; in assay [1] it was 100%. In addition, the “Percent Control” value was 100% in assay [2]; 89% in the assay with EGFR(L747-T751del,Sins); 72% in the assay on EGFR(L858R); 66% in the assay with EGFR(L858R,T790M); 79% in the assay on EGFR(L861Q); 70% with EGFR(S752-I759del). For the same compound, the “Percent Control” value in the assay with EGFR(T790M) is listed as 66%; with EGFR it was 87%.

In the case of `CN1CCN(C(=O)c2ccc(NC(=O)Nc3ccc(N(C)c4ccnc(Nc5ccc(CS(C)(=O)=O)cc5)n4)cc3)cc2)CC1.Cl` [GW830263A], the “Percent Control” value is 30% with DLK; 64% in the assay on DMPK2; 100% with DMPK; 100% with DRAK1; 100% with DRAK2; 62% in the assay on DYRK1A. The “Percent Control” value with DYRK1B is listed as 91%; with DYRK2 it was 75%; in the assay on EGFR(E746-A750del), 87%; in the assay on EGFR(G719C), 95%; in the assay on EGFR(G719S), 100%; in assay [1], 99%. The “Percent Control” value in assay [2] amounted to 78%; with EGFR(L747-T751del,Sins) it was 100%; in the assay on EGFR(L858R), 92%; in the assay with EGFR(L858R,T790M) it was 55%; with EGFR(L861Q), 92%; with EGFR(S752-I759del) it was 100%. For the same compound, the entries for the “Percent Control” value in the assay with EGFR(T790M) and with EGFR were 54% and 100%, respectively.

Consider `COc1ccc2[nH]c3c4[nH]c5ccc(OC)cc5c4c4c(c3c2c1)C(=O)NC4=O` [GW296115X], for which the “Percent Control” value is recorded as 77% with DLK; 84% in the assay with DMPK2; 56% with DMPK; 0.4% in the assay on DRAK1; 2.2% with DRAK2; 48% in the assay on DYRK1A. Further, the “Percent Control” value in the assay on DYRK1B is reported as 79%; with DYRK2, 50%; in the assay with EGFR(E746-A750del) it was 20%; with EGFR(G719C), 64%; with EGFR(G719S), 57%; in assay [1], 24%. In addition, the “Percent Control” value in assay [2] was determined as 49%; in the assay with EGFR(L747-T751del,Sins), 44%; in the assay with EGFR(L858R), 50%; with EGFR(L858R,T790M), 35%; in the assay with EGFR(L861Q) it was 71%; with EGFR(S752-I759del), 68%. Besides, the entries for the “Percent Control” value in the assay on EGFR(T790M) and in the assay with EGFR were 45% and 51%, respectively.

For the compound `NS(=O)(=O)c1ccc(Nc2ncc(-c3ccccc3)o2)cc1` [GW572399X], the “Percent Control” value came out at 81% in the assay with DLK; 100% in the assay with DMPK2; 100% in the assay with DMPK; 85% in the assay with DRAK1; 100% in the assay with DRAK2; 92% with DYRK1A. Also, the “Percent Control” value in the assay on DYRK1B is on record as 81%; in the assay on DYRK2 it was 57%; in the assay on EGFR(E746-A750del) it was 98%; in the assay with EGFR(G719C) it was 100%; in the assay on EGFR(G719S) it was 100%; in assay [1], 68%. Further, the “Percent Control” value stood at 100% in assay [2]; 100% in the assay with EGFR(L747-T751del,Sins); 88% in the assay with EGFR(L858R); 96% in the assay on EGFR(L858R,T790M); 100% in the assay with EGFR(L861Q); 100% in the assay on EGFR(S752-I759del). In addition, the “Percent Control” value with EGFR(T790M) came out at 92%; in the assay with EGFR, 88%.

For the compound `COc1ccc2cc(-c3c(-c4ccncc4)nc(-c4ccc(S(C)(=O)=O)cc4C)n3C)ccc2c1` [SB-633825], the “Percent Control” value with DLK is 84%; in the assay with DMPK2 it was 41%; in the assay on DMPK, 100%; with DRAK1 it was 93%; in the assay with DRAK2 it was 79%; in the assay with DYRK1A, 77%. Further, the “Percent Control” value in the assay on DYRK1B worked out at 100%; with DYRK2, 70%; in the assay with EGFR(E746-A750del) it was 57%; in the assay with EGFR(G719C) it was 66%; with EGFR(G719S), 84%; in [1], 78%. The “Percent Control” value was 70% in assay [2]; 70% in the assay with EGFR(L747-T751del,Sins); 63% with EGFR(L858R); 38% in the assay with EGFR(L858R,T790M); 41% in the assay with EGFR(L861Q); 93% in the assay with EGFR(S752-I759del). The “Percent Control” value with EGFR(T790M) came out at 40%; with EGFR, 74%.

As for `CN(C)CCNC(=O)Nc1ccc(N(C)c2ccnc(Nc3ccc(CS(C)(=O)=O)cc3)n2)cc1.Cl` [GW830900A], the “Percent Control” value in the assay with DLK was determined as 67%; in the assay with DMPK2, 91%; in the assay on DMPK it was 100%; in the assay on DRAK1 it was 100%; in the assay on DRAK2, 100%; in the assay with DYRK1A it was 100%. Further, the “Percent Control” value in the assay on DYRK1B is recorded as 100%; with DYRK2 it was 85%; in the assay on EGFR(E746-A750del), 92%; in the assay with EGFR(G719C) it was 96%; in the assay with EGFR(G719S), 97%; in assay [1], 73%. The “Percent Control” value in [2] is 79%; in the assay with EGFR(L747-T751del,Sins) it was 100%; in the assay with EGFR(L858R), 83%; in the assay with EGFR(L858R,T790M), 60%; in the assay on EGFR(L861Q), 100%; with EGFR(S752-I759del) it was 100%. Also, the entries for the “Percent Control” value in the assay with EGFR(T790M) and with EGFR were 64% and 95%, respectively.

Turning to `O=C(Nc1n[nH]c2nc(-c3ccc(O)cc3)c(Br)cc12)C1CC1` [SB-725317], the “Percent Control” value in the assay with DLK is listed as 100%; with DMPK2, 100%; with DMPK, 23%; in the assay with DRAK1, 100%; with DRAK2, 95%; in the assay with DYRK1A, 24%. For the same compound, the “Percent Control” value in the assay with DYRK1B came out at 7.4%; in the assay with DYRK2, 6.6%; in the assay with EGFR(E746-A750del), 91%; with EGFR(G719C) it was 100%; with EGFR(G719S), 100%; in assay [1], 76%. The “Percent Control” value in [2] stood at 99%; in the assay on EGFR(L747-T751del,Sins), 100%; in the assay on EGFR(L858R), 96%; with EGFR(L858R,T790M), 100%; with EGFR(L861Q) it was 100%; in the assay with EGFR(S752-I759del), 82%. Moreover, the “Percent Control” value worked out at 96% with EGFR(T790M) and 100% with EGFR.
